# From PubChem BioAssay
# A selection: hits, their analogues and other compounds. The true share with any hit is near 4.3%.
# uPA surface inh: inhibitors of cell surface uPA generation; cell surface uPA generation assay, qHTS; Potency, µM (highest dose often 38.3 µM), for inactives: at the highest dose activity change, negative = inhibition, most hits filed as inhibitors; 330,000 compounds, 0.31% hits; active = well fitted inhibition curve with a large enough effect; inconclusive = small, poorly fitted or top-dose-only effect; inactive = no such curve, though single readings can be large or run the other way; tested in mouse RAW 264.7 cells; note: potency is the fitted concentration of half-maximal effect; % is set by controls: 0 for no effect and ±100 for the full control effect; nearly all actives have a fitted effect of over 55% in size
# SW480 rereplic: induces DNA re-replication in SW480 colon adenocarcinoma cells; SW480 DNA re-replication, Hoechst DNA content imaging, 48 h; Potency, µM (titrated, usually from 46.1 µM), without a hit: at the top dose re-replication activation, most hits filed as activators; 340,000 compounds, 1.8% hits; AID 624297; note: potency is the fitted concentration of half-maximal effect; % of control where 0% means no effect; nearly all actives have a fitted effect of over 55% in size
#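 Treated cells incubate 48 hr (37 C, 5% CO2), are stained 40 min with Hoechst, and nuclear fluorescence is enumerated; a rise in nuclei with high DNA signal marks re-replication.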
# Giardia kill: Giardia lamblia killing; Giardia lamblia trophozoite viability; activity change, % at 7.66 µM, hits read low; 340,000 compounds, 0.15% hits; AID 540267; in the data active = activity change below about -80%; inconclusive = between about -30% and that limit;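 note: parasites exposed to compound for two days anaerobically before the ATP read; % is set by controls: 0 for no effect and ±100 for the full control effect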
#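 Luminescence from cellular ATP indicates surviving trophozoites (100 cells/well) following 48 hrs anaerobic compound treatment at 37 deg C; signal develops 15-30 min at room temperature.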
# MCF10A rerep: DNA re-replication induction in MCF 10a cells; MCF 10A DNA re-replication, Hoechst nuclear intensity, 48 h; Potency, µM (doses to about 46.1 µM), for the others: at the top dose activity, positive = re-replication, usual class: activators; AID 624296; 350,000 compounds, 2.9% hits; note: potency is the fitted concentration of half-maximal effect; % of control where 0% means no effect; nearly all actives have a fitted effect of over 50% in size
# Active calls of the source: *; ? = inconclusive; · = no result given; ! = not confirmed by another sample; [ ] = another dose, or the depositor's remark. Unless noted, calls come from the whole dose curve; as a rule, active = well fitted activation curve with a large enough effect; inconclusive = small, poorly fitted or top-dose-only effect; inactive = no such curve, though single readings can be large or run the other way.
SMILES,uPA surface inh,SW480 rereplic,Giardia kill,MCF10A rerep
CC1=CC(C)(C)Nc2ccc(C)cc21,4%,-4%,-22,-3%
O=C(C1CCCN(S(=O)(=O)c2ccccc2)C1)N1CCCCCC1 (configuration not stated),-6%,0.52µM*!,-8,29%
Cc1noc(C)c1C(=O)OCC(=O)c1c[nH]c2ccccc12,2%,1%,-6,0%
O=C(NNC(=O)C12CC3CC(CC(C3)C1)C2)c1ccccc1O,-6%,?,-13,10%
CC(C)C1CCC(C(=O)NC(Cc2ccccc2)C(=O)O)CC1 (configuration not stated),·,-5%,·,1%
CC1=CC(C)(C)Nc2ccc(OC(=O)c3ccco3)cc21,19%,18µM*,7,4.1µM*
COC(=O)/C(=C1/Oc2cc(C)oc(=O)c2S1)C(F)(F)F,-15%,12µM*,2,5.8µM*
O=C(O)c1ccc(N2C(=O)CSC2=S)cc1,1%,-10%,-6,17%
CC(C)(C)NS(=O)(=O)c1ccc(CCC(=O)Nc2cc(Cl)ccc2Oc2ccccc2)cc1,-12%,-4%,18,-11%
O=C(N/N=C/c1ccc([N+](=O)[O-])o1)c1cc2ccccc2o1,2.5µM*,?,-96*,?
O=c1cc(-c2ccccc2)nc(/C=C/c2ccccc2)[nH]1,-1%,?,10,18µM*
Cc1c(C=O)c(C=O)c(C)n1Cc1ccccc1,-12%,?,18,10µM*
Cc1cccc(C2=NN(c3ccccc3)[C@@H](C(=O)N3CCOC3=O)[C@@H]2c2ccc(F)cc2)c1,8%,?,?,?
O=c1c(Cl)c(O)c2cccc3c4ccccc4n1c23,-2%,-4%,3,23µM*
OC1(Cc2cc(-c3ccccc3)no2)CCN(CCCc2ccccc2)CC1,0%,92%,2,?
O=C1C(=O)C(c2cc(O)c(O)c(O)c2)Oc2cc(O)cc(O)c21 (configuration not stated),·,·,-25,·
CC1(C)O[C@H]2C[C@@H]3[C@H]4CCC5=CC(=O)CC[C@@]5(C)[C@]4(F)[C@@H](O)C[C@@]3(C)[C@@]2(C(=O)CCl)O1,·,1%[20.6 µM],·,6%[20.6 µM]
C=CCC[C@H](Cc1ccc(F)cc1)C(=O)OC[C@H](Cc1c[nH]c2ccccc12)NC(=O)[C@@H](CC=C)CC(=O)N[C@@H](CO)Cc1ccccc1,-20%,-6%,8,?
CNC(=O)NC(=O)C(NC1CCCc2ccccc21)c1ccccc1 (configuration not stated),-2%,?,-7,?
CC(C)NC(=O)NC(=O)CSc1nnc(COc2ccccc2F)n1C(C)C1CC2CCC1C2 (configuration not stated),·,?,23,13µM*
O=C(CS(=O)(=O)c1ccc(F)cc1)NCCS(=O)(=O)c1ccccc1,-3%,?,25,0%
CCC(=O)Oc1oc(-c2ccccc2)nc1C=Nc1ccccc1OC,0%,?,10,18µM*
CCOC(=O)c1c(C)[nH]c(C(=O)COC(=O)CCNS(=O)(=O)c2ccc(NC(C)=O)cc2)c1C,-1%,0%,?,3%
CCC1(C)NC(c2ccc3c(c2)OCO3)=CC(c2ccccc2O)N1 (configuration not stated),·,·,-29,·
Cc1cccc(NC2=Nc3ccccc3N3C2=Nc2c(c(C)nn2-c2ccccc2)C3c2ccc(O)c(O)c2)c1 (configuration not stated),2%,7.3µM*,-4,?
SMILES,uPA surface inh,SW480 rereplic,Giardia kill,MCF10A rerep
Cc1ccc2sc(N(CCCN(C)C)C(=O)c3ccc(S(=O)(=O)N(C)C)cc3)nc2c1C,-18%,3%,4,9%
CC(C)Cn1c(N)c(C(=O)COC(=O)c2cc(-c3ccco3)nc3ccccc23)c(=O)n(C)c1=O,-23%,7%[9.22 µM],?,14%
COc1ccccc1-c1cc(C(F)(F)F)c(C#N)c(=O)[nH]1,-3%,20%,7,?
Cc1ccc(CCN2C(Nc3ccccc3)=NC[C@@H]2C)cc1,-1%,2%,-10,6%
NC(=O)C1CCN(C(=O)CCNS(=O)(=O)c2ccccc2F)CC1,7%,11%,10,0%
Oc1cccc(-c2nc3c4c(ncn3n2)-c2ccccc2CC42CCCC2)c1,5%,-4%,16,2.1µM*
Cc1ccc(OCC(=O)Nc2nnc(SCc3cc(=O)n4cccc(C)c4n3)s2)cc1,·,·,-2,·
CCOC(=O)CN(Cc1cc(OC)cc(N(C)C)c1OC)C(=O)C1CC(CO[Si](C)(C)C(C)(C)C)=CN1C(=O)OC(C)(C)C (configuration not stated),·,·,-2,·
CCCCCCCCC1=NCCc2c1[nH]c1ccccc21,-1%,?,-24,12µM*
COc1cccc(C(=O)Nc2nnc(SCC(=O)Nc3ccc(NC(C)=O)cc3)s2)c1,2µM*,2%,?,-4%
COc1ccc(S(=O)(=O)N2CCCCC2)cc1NS(=O)(=O)c1ccccc1F,0%,-1%,11,-45%
COCCCNC(=O)c1cccc(S(=O)(=O)N2CC3(C)CC2CC(C)(C)C3)c1 (configuration not stated),6.3µM*,10%,?,1%
Cn1c(-c2ccc3c(c2)OCO3)cc(=O)c2ccccc21,-10%,-2%,5,-4%
CC(/C=N/NC(=O)c1cc(-c2ccccc2)nc2ccccc12)=C\c1ccco1,-13%,8.2µM*,-25,?
COc1cc(CC2C(=O)OCC2C(=O)c2ccc3c(c2)OCO3)cc(OC)c1OC (configuration not stated),0%,0%,18,-1%
O=C(CO)N/N=C/c1c2ccccc2cc2ccccc12,-9%,3%,22,25%
CC(=O)c1ccc(Oc2cc(-c3ccccc3)nc(-c3ccccc3)n2)cc1,-4%,21µM*,-17,1%
C=C(C)C(=O)OC1(C(F)(F)F)Oc2cc(C)ccc2NC1=O (configuration not stated),-12%,?,5,16µM*
C/C(=N\NC(=O)COc1ccc(C(C)(C)C)cc1)c1ccc(N2CCOCC2)cc1,7%,-81%,-2,9.2µM*
COc1cccc(N2CCN(C(=O)C3CCC(=O)N(C4CCCCCC4)C3)CC2)c1 (configuration not stated),-5%,?,-4,?
C#CCn1c(=NC(=O)c2cccs2)sc2cccc(OCC)c21,-7%,3%,32,11%
O=C(CCc1ccccc1)N[C@@H]1c2ccccc2CC[C@H]1OCc1ccccc1,-2%,5%,?,?
COc1ccc2[nH]c3c(c2c1)CCN1C(=O)C(CC(=O)NCc2ccco2)C[C@H](C(=O)N2CCCCC2)[C@@]31CCc1ccccc1 (some centres not stated),-9%,18%,-20,4%
CCn1c2ccccc2c2cc(NC(=O)c3cccc(OC)c3OC)ccc21,-6%,1%,2,8%
Cc1ccc2c(CC(=O)OCC(=O)N(CC(C)C)c3c(N)n(Cc4ccccc4)c(=O)[nH]c3=O)coc2c1,0%,6.5µM*,-3,?
O=C(O)CC(Cc1ccccc1)(C(=O)O)c1ccccc1 (configuration not stated),12%,3%,-15,2%
